About 83,000 compounds went through this panel and 20% of them were active in at least one assay; those are over-represented in the sample as a whole.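 Note: values are percent growth. 100 is the growth of untreated cells, values between 100 and 0 indicate rising inhibition; between -100 and 0 indicates cell death.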 Activity calls are given as the source filed them. The calls were made as follows: active = growth percent below 10; inactive = the rest.
Test system: DU-145 prostate
Assay: NCI-60 one-dose screen, 48 h (100 = growth as untreated, 0 = no growth, -100 = all killed)
Conditions: 10 µM unless noted

| SMILES | growth |
| --- | --- |
| CC1=N/C(=C\c2cccc(Br)c2)C(=O)O1 | 109% (inactive) |
| O=C1C=CC(=O)c2c1nc1n2CCCC1 | 63.2% (inactive) |
| COC(=O)[C@H](C(C)C)n1c(=O)c2cc(OC)c(OC)cc2c2cnc3[nH]ccc3c21 | 51.4% (inactive) |
| NCCN1CCN(c2nccc(-c3ccc4ccccc4c3)n2)CC1 | 84.6% (inactive) |
| Oc1cccc(Nc2nccc(-c3ccc4ccccc4c3)n2)c1 | 27.3% (inactive) |
| CN1CCN(c2ccc3nc(-c4ccc5nc(-c6ccc(OCCC(C)(C)C)cc6)[nH]c5c4)[nH]c3c2)CC1 | -80.9% (active) |
| CCOC(=O)C(CC)n1c(=O)c2cc(OC)c(OC)cc2c2cnc3[nH]ccc3c21 (centres undefined) | 78.5% (inactive) |
| O=C(Cn1cc(CN2C(=O)c3ccccc3S2(=O)=O)nn1)Nc1ccc([N+](=O)[O-])cc1Cl | 105% (inactive) |
| COc1ccc2[nH]c(=O)c(/C=C/C(=O)c3ccc(Nc4nccc(-c5ccc6ccccc6c5)n4)cc3)cc2c1 | 99.9% (inactive) |
| Cn1cc(-c2ccc(-c3cn(C)c4ncccc34)[nH]2)c2cccnc21 | 94.2% (inactive) |
| Nc1ccc(Nc2nccc(-c3ccc4ccccc4c3)n2)cc1 | 67.4% (inactive) |
| CCN1CCN(Cc2ccc(NC(=O)Nc3nc4ccc(Oc5ccnc(C(=O)NC)c5)cc4s3)cc2C(F)(F)F)CC1 | -16.1% (active) |
| COCCOc1ccc(-c2nc3ccc(-c4nc5ccc(N6CCN(C)CC6)cc5[nH]4)cc3[nH]2)cc1 | 29.7% (inactive) |
| CCOC(=O)C(=Cc1ccccc1F)C(=O)OCC | 71.1% (inactive) |

From PubChem BioAssay (NCI)
